# D1 antagonist – Antagonist of Human D 1 Dopamine Receptor: qHTS; HEK293 TREx D1 cells, calcium flux, dopamine EC80; hits give low values; activity change, negative = inhibition, % at 10 µM; actives 3.2% (n = 360,000); AID 504652, 2011; in the data active = activity change below about -30%; note: % is set by controls: 0 for no effect and ±100 for the full control effect
# Target sequence (P21728 whole entry, looked up): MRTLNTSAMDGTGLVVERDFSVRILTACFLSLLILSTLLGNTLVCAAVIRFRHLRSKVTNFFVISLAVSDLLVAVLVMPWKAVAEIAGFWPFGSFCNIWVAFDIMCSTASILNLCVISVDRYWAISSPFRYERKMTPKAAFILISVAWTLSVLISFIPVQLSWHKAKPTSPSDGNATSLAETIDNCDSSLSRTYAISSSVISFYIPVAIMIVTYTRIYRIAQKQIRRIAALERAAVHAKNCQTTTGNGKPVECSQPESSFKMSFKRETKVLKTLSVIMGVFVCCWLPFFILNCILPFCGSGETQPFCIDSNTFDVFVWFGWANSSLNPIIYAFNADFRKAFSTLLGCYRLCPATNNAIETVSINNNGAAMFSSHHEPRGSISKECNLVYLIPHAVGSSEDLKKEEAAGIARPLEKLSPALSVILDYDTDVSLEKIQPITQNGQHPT
#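 Allosteric or orthosteric antagonism assessed as attenuation of the calcium response to EC80 dopamine, added 180 s after compound, in induced HEK293 Trex D1 cells loaded with no-wash calcium dye.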
# TRHR agonist-1 – qHTS for Small Molecule Agonists and Allosteric Enhancers of Human TRH Receptor: Primary Screen for Agonists; Thyrotropin-releasing hormone receptor (Homo sapiens), P34981; actives 0.18% (n = 360,000); TRHR cells, calcium flux fluo-8, FDSS agonist mode; activation, % at 2 µM; in the data active = activation above about 30%; note: 0% is about no effect
#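 In this calcium-flux screen, cells bearing human TRHR are dye-loaded with fluo-8, baselined for 10 cycles, then exposed to library compounds; positive kinetic calcium responses during the agonist phase mark hits, with TRH as control.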
# D1 PAM – Potentiators of Human D1 Dopamine Receptor: qHTS; HEK293 TREx D1 cells, calcium flux, dopamine EC20 potentiation; actives 0.036% (n = 360,000); AID 504651, 2011; D(1A) dopamine receptor (Homo sapiens), P21728; potentiation, % at 10 µM; in the data active = potentiation above about 30%; note: 0% is about no effect
# TRHR enhancer-1 – qHTS for Small Molecule Agonists and Allosteric Enhancers of Human TRH Receptor: Primary Screen for Enhancers; Thyrotropin-releasing hormone receptor (Homo sapiens), P34981; TRHR cells, fluo-8 calcium fluorescence, EC20 TRH enhancement; enhancement, % at 2 µM; actives 0.66% (n = 360,000); in the data active = enhancement above about 30%; note: 0% is about no effect
#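 Enhancer read-out: after compound pinning and an initial kinetic agonist-mode read, an EC20 of TRH (10 nM final) was injected and fluo-8 calcium signal (Ex 480/Em 530) followed at 1 s/cycle for 100 cycles in TRHR-expressing cells.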
# D1 agonist – Allosteric Agonists of the Human D1 Dopamine Receptor: qHTS; D(1A) dopamine receptor (Homo sapiens), P21728; HEK293 T-REx D1 cells, calcium flux, agonist mode; activation, % at 2 µM; actives 1% (n = 360,000); AID 504660, 2011; in the data active = activation above about 30%; note: 0% is about no effect
#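 Agonism was scored from calcium flux recorded over 180 s (1 read/s) after pintool compound addition, following a 10-cycle baseline. Cells were inducible force-coupled HEK293 TREx D1, plated overnight at 30 C and loaded with no-wash calcium dye.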
# TRHR enhancer-2 – qHTS for Small Molecule Agonists and Allosteric Enhancers of Human TRH Receptor: Confirmation Screen for Enhancers; shares compounds with TRHR enhancer-1; TRH receptor cell assay, enhancer confirmation qHTS; activity change, negative = inhibition, % at 46.1 µM; 970 tested, under 10 active; AID 493076, 2011;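 note: compound effect scored on response to added TRH at EC20 of 10 nM; 0% is about no effect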
# TRHR agonist-2 – qHTS for Small Molecule Agonists and Allosteric Enhancers of Human TRH Receptor: Confirmation Screen for Agonists; actives 8% (n = 970); TRHR-expressing cells, agonist activation read-out; shares compounds with TRHR enhancer-1; Potency, µM (top dose mostly 46.1 µM), without a hit: at the highest dose activation, hits mostly activators; AID 493078, 2011; note: potency is the fitted concentration of half-maximal effect; 0% is about no effect; nearly all actives have a fitted effect of over 75% in size
# * marks the source's active call; other numbers are inactive results; ? = inconclusive; nt = no result given. Shown are actives, neighbours in structure and some others; about 4.7% of the full set was active somewhere. Unless noted, calls come from the whole dose curve; as a rule, active = well fitted curve in the direction sought with a large enough effect; inconclusive = small, poorly fitted or top-dose-only effect, or another doubt; inactive = no such curve, though single readings can be large; an effect the other way counts as inactive or inconclusive.
SMILES,D1 antagonist,TRHR agonist-1,D1 PAM,TRHR enhancer-1,D1 agonist,TRHR enhancer-2,TRHR agonist-2
COc1ccc(OC)c(C(c2c(C)[nH][nH]c2=O)c2c(C)[nH][nH]c2=O)c1,-20,1,-9,50*,0,-1,1%
COC(=O)c1cc2sccc2n1CC(=O)Nc1cccc(SC)c1,-5,0,-7,45*,6,1,4%
CCOC(=O)/C(C#N)=C/c1cccc(F)c1,2,43*,-3,9,1,3,7%
CCc1ccc(NCc2cc3cc4c(cc3n(CC(=O)Nc3ccc(F)cc3)c2=O)OCCO4)cc1,-9,9,-2,5,9,nt,nt
O=C(NC1CC(=O)N(c2ccccc2)C1)c1ccc(S(=O)(=O)N2CCCC2)cc1 (centres undefined),nt,0,-3,-11,1,nt,nt
COc1ccc(NC(=O)c2nc(S(C)(=O)=O)ncc2N(Cc2ccc(C)cc2)Cc2ccco2)cc1Cl,-11,0,-2,-4,2,nt,nt
Cc1ccccc1NC(=O)CN1CCOCC1,-2,0,-3,56*,3,14,0%
CNC(=S)N(Cc1cccs1)Cc1cc2cc(OC)ccc2[nH]c1=O,8,-1,-1,0,5,nt,nt
Cc1ccc(C(=O)c2oc3ccccc3c2NC(=O)COc2ccccc2C)cc1,5,0,2,0,3,nt,nt
CC(C)(C)C(=O)NC(n1cnc2c(N3CCOCC3)ncnc21)C(Cl)(Cl)Cl (centres undefined),-34*,1,-5,-4,0,nt,nt
NC(=O)c1ccc(F)cc1,4,2,-4,59*,4,6,-1%
CCCCCC(O)CCc1n[nH]c(=S)n1-c1ccccc1 (centres undefined),11,0,-1,2,1,nt,nt
[2H]C([2H])(CCOS(N)(=O)=O)c1ccccc1,5,0,-1,44*,1,2,?
CCCCOc1ccc(OCCSc2nc3ccccc3n2CC(=O)O)cc1,5,0,-3,56*,1,4,-1%
N#C/C(=C/c1ccc(N2CCOCC2)o1)C(=O)NC1CCCCC1,-5,47*,-5,2,113*,?,21µM*
Cc1nc(S(=O)(=O)N2CCN(C3c4ccccc4-c4ccccc43)CC2)cn1C,22,1,6,43*,5,8,5%
CCCc1nn2c(=O)cc(COC(=O)c3cccc(NC(=O)c4cccs4)c3)nc2s1,3,-1,2,0,0,nt,nt
CCC(=O)N1CCc2cc(S(=O)(=O)N3CCN(c4ccccc4F)CC3)ccc21,-1,1,-5,-1,0,nt,nt
Nn1c(SCc2cccc3ccccc23)nnc1-c1ccco1,-10,-1,-3,50*,1,-1,5%
Cc1nnc(SCc2ccccc2)n(N)c1=O,-6,-1,2,3,-2,nt,nt
COC(=O)c1cc(-c2ccccc2)n[nH]1,-7,0,9,2,2,nt,nt
COc1ccc(NS(=O)(=O)c2c(C)[nH]c(C)c2C(=O)N2CCCCC2)cc1Cl,2,0,-5,-5,14,nt,nt
CC1(C)CN=C(N(Cc2ccccc2)C(=O)Nc2ccccc2)S1,2,3,-3,42*,11,4,?
